# In PubChem BioAssay (NCATS):
# Results filed as inconclusive are left out. Unmarked numbers belong to inactive results. Calls of active or inactive are those of the source. The call rests on the fitted dose curve; in most records, active means well fitted inhibition curve with a large enough effect; inconclusive means small, poorly fitted or top-dose-only effect; inactive means flat fitted curve, though single readings scatter.
# System: TAB109
# Experiment: qHTS profiling for inhibitors of Plasmodium falciparum proliferation (AID 504749);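 further: 0% = DMSO vehicle and full inhibition = artemisinin control; nearly all actives have a fitted effect of over 60% in size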
# Details: P. falciparum in erythrocytes, SYBR Green DNA, 72 h; series mostly up to 28.7 µM; activity, negative = inhibition: at the top concentration
# Summary of the method: (§1)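 Each compound contacts P. falciparum-infected red blood cells for 72 h at 37 C; lysis buffer (Tris, EDTA, saponin, Triton X, SYBR Green I) is added and fluorescence measured next morning; values normalized to controls.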
row,SMILES,"activity, negative = inhibition"
1,NC(CSCC(=O)O)C(=O)O (stereo not drawn),3.06%
2,O=C(O)c1ccccc1O,-7%
3,CCCCCCCCCCCCOS(=O)(=O)O,16.8%
4,CCCCC(CC)COC(=O)c1ccccc1O (stereo not drawn),2.56%
5,CC(O)CN(CCN(CC(C)O)CC(C)O)CC(C)O (stereo not drawn),5.58%
6,Cc1ncc(COP(=O)(O)O)c(C=O)c1O,10.2%
7,CC[C@@]1(c2ccccc2)NC(=O)N(C)C1=O,8.54%
8,[O-][n+]1cccc(CO)c1,10.9%
9,Oc1cccc(O)c1,15.5%
10,CCn1cc(C(=O)O)c(=O)c2cnc(N3CCNCC3)nc21,0.64% [at 12.8 µM]
11,CCC(=O)Nc1ccc(O)cc1,8.25%
12,O=c1cc[nH]c(=O)[nH]1,13.7%
13,C=Cc1c(C)c2cc3[nH]c(cc4nc(cc5nc(cc1[nH]2)C(C)=C5CCC(=O)O)C(CCC(=O)O)=C4C)c(C)c3C=C,5.97%
14,CC(O)COc1ccccc1 (stereo not drawn),16.2%
15,NS(=O)(=O)c1cc2c(cc1Cl)NC(CSCc1ccccc1)=NS2(=O)=O,2.77% [at 12.8 µM]
16,CCCCCCCCCCCCCCCCCCOCC(O)CO (stereo not drawn),0.664%
17,CC1(C)[C@@H]2CC[C@@]1(C)C(=O)C2,1.41%

# System: TAB113
# Experiment: as above
# Details: P. falciparum in erythrocytes, SYBR Green DNA, 72 h; series mostly up to 28.7 µM; activity, negative = inhibition: at the top concentration
# Summary of the method: as §1
SMILES,"activity, negative = inhibition",Potency
CCC(=O)c1ccc(O)cc1,1.32%,
Cc1cc(CC(=O)O)n(C)c1C(=O)c1ccc(Cl)cc1,,inactive
CC12CCC(CC1)C(C)(C)O2,2.58%,
COc1cc(C(=O)N2CCOCC2)cc(OC)c1OC,,inactive
CCCOC(=O)c1ccccc1,8.1%,
OCC(O)CN1CCN(c2ccccc2)CC1 (stereo not drawn),5.15%,
O=C1NS(=O)(=O)c2ccccc21,13.4%,
CC(=O)Oc1ccc(C2(c3ccc(OC(C)=O)cc3)C(=O)Nc3ccccc32)cc1,12.3%,
CC(=O)Nc1ccc(/C=N/NC(N)=S)cc1,,inactive
O=C(O)CC(O)C(=O)O (stereo not drawn),3.98%,
O=C(CCCN1CCN(c2ccccn2)CC1)c1ccc(F)cc1,-2.07%,
CC1=C(/C=C/C(C)=C/C=C/C(C)=C/C(=O)O)C(C)(C)CCC1,-17.4%,
Nc1nc2c(ncn2CCC(CO)CO)c(=O)[nH]1,15.7%,
O=C(O)c1ccccn1,15.9%,
Nc1ncnc2c1ncn2[C@@H]1O[C@H](CO)[C@@H](O)[C@H]1O,4.64%,
Cn1c(=O)c2c(ncn2CC2OCCO2)n(C)c1=O,-4.38%,
NC(CSCC(=O)O)C(=O)O (stereo not drawn),-9.53%,

SMILES,"activity, negative = inhibition",Potency
O=C(O)c1ccccc1O,17.9%,
CCCCCCCCCCCCOS(=O)(=O)O,0.177%,
CCCCC(CC)COC(=O)c1ccccc1O (stereo not drawn),2.2%,
CC(O)CN(CCN(CC(C)O)CC(C)O)CC(C)O (stereo not drawn),-3.32%,
Cc1ncc(COP(=O)(O)O)c(C=O)c1O,1.46%,
CC[C@@]1(c2ccccc2)NC(=O)N(C)C1=O,7.52%,
[O-][n+]1cccc(CO)c1,6.11%,
Oc1cccc(O)c1,9.95%,
CCn1cc(C(=O)O)c(=O)c2cnc(N3CCNCC3)nc21,7.56% [at 12.8 µM],
CCC(=O)Nc1ccc(O)cc1,15.8%,
O=c1cc[nH]c(=O)[nH]1,4.41%,
C=Cc1c(C)c2cc3[nH]c(cc4nc(cc5nc(cc1[nH]2)C(C)=C5CCC(=O)O)C(CCC(=O)O)=C4C)c(C)c3C=C,-4.84%,
CC(O)COc1ccccc1 (stereo not drawn),7.75%,
NS(=O)(=O)c1cc2c(cc1Cl)NC(CSCc1ccccc1)=NS2(=O)=O,-0.418% [at 12.8 µM],
CCCCCCCCCCCCCCCCCCOCC(O)CO (stereo not drawn),-6.05%,
CC1(C)[C@@H]2CC[C@@]1(C)C(=O)C2,4.12%,

# System: TAB165
# Experiment: as above
# Details: P. falciparum in erythrocytes, SYBR Green DNA, 72 h; series mostly up to 28.7 µM; activity, negative = inhibition: at the top concentration
# Summary of the method: as §1
SMILES,"activity, negative = inhibition",Potency
CCC(=O)c1ccc(O)cc1,10.7%,
Cc1cc(CC(=O)O)n(C)c1C(=O)c1ccc(Cl)cc1,,inactive
CC12CCC(CC1)C(C)(C)O2,10.9%,
COc1cc(C(=O)N2CCOCC2)cc(OC)c1OC,,inactive
CCCOC(=O)c1ccccc1,10.9%,
OCC(O)CN1CCN(c2ccccc2)CC1 (stereo not drawn),6.67%,
O=C1NS(=O)(=O)c2ccccc21,9.63%,
CC(=O)Oc1ccc(C2(c3ccc(OC(C)=O)cc3)C(=O)Nc3ccccc32)cc1,,inactive
CC(=O)Nc1ccc(/C=N/NC(N)=S)cc1,,inactive
O=C(O)CC(O)C(=O)O (stereo not drawn),12.8%,
O=C(CCCN1CCN(c2ccccn2)CC1)c1ccc(F)cc1,-1.19%,
CC1=C(/C=C/C(C)=C/C=C/C(C)=C/C(=O)O)C(C)(C)CCC1,-5.96%,
Nc1nc2c(ncn2CCC(CO)CO)c(=O)[nH]1,3.27%,
O=C(O)c1ccccn1,1.64%,
Nc1ncnc2c1ncn2[C@@H]1O[C@H](CO)[C@@H](O)[C@H]1O,10%,
Cn1c(=O)c2c(ncn2CC2OCCO2)n(C)c1=O,11.8%,
NC(CSCC(=O)O)C(=O)O (stereo not drawn),0.24%,

SMILES,"activity, negative = inhibition",Potency
O=C(O)c1ccccc1O,1.68%,
CCCCCCCCCCCCOS(=O)(=O)O,9.39%,
CCCCC(CC)COC(=O)c1ccccc1O (stereo not drawn),4.13%,
CC(O)CN(CCN(CC(C)O)CC(C)O)CC(C)O (stereo not drawn),14.5%,
Cc1ncc(COP(=O)(O)O)c(C=O)c1O,2.17%,
CC[C@@]1(c2ccccc2)NC(=O)N(C)C1=O,1.73%,
[O-][n+]1cccc(CO)c1,6.95%,
Oc1cccc(O)c1,6.73%,
CCn1cc(C(=O)O)c(=O)c2cnc(N3CCNCC3)nc21,0.604% [at 12.8 µM],
CCC(=O)Nc1ccc(O)cc1,17.5%,
O=c1cc[nH]c(=O)[nH]1,7.11%,
C=Cc1c(C)c2cc3[nH]c(cc4nc(cc5nc(cc1[nH]2)C(C)=C5CCC(=O)O)C(CCC(=O)O)=C4C)c(C)c3C=C,-2.04%,
CC(O)COc1ccccc1 (stereo not drawn),4.98%,
NS(=O)(=O)c1cc2c(cc1Cl)NC(CSCc1ccccc1)=NS2(=O)=O,4.01% [at 12.8 µM],
CCCCCCCCCCCCCCCCCCOCC(O)CO (stereo not drawn),5.67%,
CC1(C)[C@@H]2CC[C@@]1(C)C(=O)C2,13.6%,
